Ec RNAP inh = Escherichia coli RNA polymerase inhibition; P0A8V2; E. coli RNA polymerase, fluorescence transcription assay; inhibition, %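 (tested at 10 µM)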; 62,000 compounds, 0.2% hits; AID 559; in the data active = inhibition above about 20%;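 note: 0% = enzyme without compound and 100% = no enzyme blank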
Mac1 fbg enh = enhancers of human CD11b/CD18 binding to fibrinogen; AID 1499; activation, % at 10 µM; 93,000 compounds, 0.07% hits; P05107+P11215; K562 CD11b/CD18 adhesion to fibrinogen, ATPlite luminescence;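 active = 10 µM primary screen giving 50% or more activity, confirmed by 40% or more on retest at that dose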
Cav3 T inh = blocks human Cav3.2 T-type calcium channel; O95180; Cav3.2-expressing cells, Fluo-4 calcium fluorescence FDSS; hits give low values; B-score at 10 µM; 100,000 compounds, 4% hits; AID 449739;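 active = single-dose well whose peak fluorescence ratio is a statistical outlier from its plate by either plate-standardised score or position-corrected B-score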
PTK2B oligo ant = blocks oligomerization of human Pyk2 in cells; Q293 cells, Pyk2 FERM NanoBiT luminescence; hits give low values; z-score (the deposit names both 25 µM and 10 µM); 99,000 compounds, 0.83% hits; AID 1347419;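 active = Z-score of -3 or lower, scaled per plate to the spread of control and sample wells; inactive = z-score above -3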;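 note: negative z-score means lost luminescence so less FERM oligomerization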
Target sequence (Q14289 whole entry, looked up): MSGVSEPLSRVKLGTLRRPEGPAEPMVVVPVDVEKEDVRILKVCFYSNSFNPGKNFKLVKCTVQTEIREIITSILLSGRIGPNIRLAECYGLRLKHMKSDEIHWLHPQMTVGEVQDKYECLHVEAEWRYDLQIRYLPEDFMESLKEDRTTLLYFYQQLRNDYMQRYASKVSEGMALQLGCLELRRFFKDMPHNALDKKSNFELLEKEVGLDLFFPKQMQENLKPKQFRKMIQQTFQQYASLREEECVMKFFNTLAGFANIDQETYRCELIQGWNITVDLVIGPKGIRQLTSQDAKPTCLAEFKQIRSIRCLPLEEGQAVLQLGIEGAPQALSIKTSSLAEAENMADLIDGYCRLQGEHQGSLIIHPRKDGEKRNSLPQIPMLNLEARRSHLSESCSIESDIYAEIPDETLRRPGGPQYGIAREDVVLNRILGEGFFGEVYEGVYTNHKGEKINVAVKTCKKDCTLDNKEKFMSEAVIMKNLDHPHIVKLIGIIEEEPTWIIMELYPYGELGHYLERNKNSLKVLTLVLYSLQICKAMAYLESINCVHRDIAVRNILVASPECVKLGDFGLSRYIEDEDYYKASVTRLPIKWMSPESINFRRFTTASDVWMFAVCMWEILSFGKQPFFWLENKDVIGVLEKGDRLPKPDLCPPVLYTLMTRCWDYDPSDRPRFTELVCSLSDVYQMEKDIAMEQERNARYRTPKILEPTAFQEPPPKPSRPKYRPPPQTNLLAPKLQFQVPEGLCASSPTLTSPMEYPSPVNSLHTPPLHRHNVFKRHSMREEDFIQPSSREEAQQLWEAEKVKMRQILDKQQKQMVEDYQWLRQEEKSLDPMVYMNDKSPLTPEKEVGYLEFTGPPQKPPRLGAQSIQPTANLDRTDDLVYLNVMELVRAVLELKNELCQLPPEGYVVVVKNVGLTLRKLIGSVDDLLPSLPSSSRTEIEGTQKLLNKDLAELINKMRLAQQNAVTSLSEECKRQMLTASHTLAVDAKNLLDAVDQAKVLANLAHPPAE
CD11b adhes inh = blocks human CD11b/CD18 adhesion to fibrinogen. P05107+P11215. K562 CD11b/CD18 adhesion to fibrinogen, ATPlite luminescence; Mn2+ added to activate the integrin. inhibition, % at 10 µM. 93,000 compounds, 0.54% hits;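 active = primary inhibition of 50% or more at 10 µM, then 40% or more on retest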
* marks the source's active call; other numbers are inactive results; nt = not tested or not shown. Sampled rows, rich in hits. Any-hit rate of the full collection: about 4.2%.

SMILES	Ec RNAP inh	Mac1 fbg enh	Cav3 T inh	PTK2B oligo ant	CD11b adhes inh
COC(=O)c1ccc(C23CC4(C2)[C@H](CN(CC2CCCCC2)[C@@H]4c2ccccc2)C3c2ccccc2)cc1 (some centres not stated)	nt	nt	-0.61	nt	nt
CN(CCOc1ccccc1)c1ccc(S(=O)(=O)N2CCCCC2)cn1	nt	2	-7.6*	-1.1	2
CCn1c(SCC(=O)NCc2ccc3c(c2)OCO3)nnc1-c1cccs1	-6	11	1.3	-0.42	-30
COc1ccccc1COC(=O)Nc1c(C)nn(C)c1Cl	nt	nt	-0.67	0.2	nt
COc1cc(N2C(=O)NC3CC2(C)Oc2ccc(Br)cc23)cc(OC)c1OC (configuration not stated)	6	nt	nt	nt	nt
COC(=O)[C@H](CC(C)C)NC(=O)NC1CCCCC1C (some centres not stated)	nt	-6	-0.65	0.26	2
CCOc1cc(S(=O)(=O)NCc2ccc3c(c2)OCO3)c(C)cc1C	-1	0	-6.2*	-0.1	2
O=C(c1cccc(COc2ccc(Cl)cc2Cl)c1)N1CCN(c2ccccn2)CC1	9	-8	-6.2*	-1.4	82
CC1CCN(C(=O)CCc2ccc(S(=O)(=O)NC(C)C)cc2)CC1	nt	0	-3	0.36	-5
CSc1sc(C(=O)NN)c2c1C(O)CCC2 (configuration not stated)	nt	nt	-2.2	nt	nt
Cc1ccc(C)c(S(=O)(=O)N2CCN(C(=O)Cn3c(C(F)(F)F)nc4ccccc43)CC2)c1	nt	-2	-0.0053	0.57	-13
CN1CCN(C(=O)c2ccc(CSc3ccc(Cl)cc3)cc2)CC1	nt	-2	nt	nt	76*
COc1ccc(-c2nc(CS(=O)(=O)CC(=O)Nc3ccc(Cl)cc3)c(C)o2)cc1	11	-3	-5.3*	nt	-2
COC(=O)C(NC(=O)c1ccc(F)cc1)(Nc1ncc(S(=O)(=O)c2ccc([N+](=O)[O-])cc2)s1)C(F)(F)F (configuration not stated)	nt	nt	-8.2*	-1.1	nt
CCCc1nc2ccccc2c(=O)n1/N=C/c1c(C)[nH]n(-c2ccc(C)cc2)c1=O	-2	-1	-3.8*	-0.78	31
CC(Sc1nnc(-c2ccccc2Br)n1-c1cccc(C(F)(F)F)c1)C(N)=O (configuration not stated)	nt	4	nt	nt	2
Cc1ccc(NC(=O)/C(=C\c2ccccc2)NC(=O)/C=C/c2ccccc2)cc1	nt	-8	-4.9*	-1.4	14
COc1ccc(OC)c(S(=O)(=O)N2CCC(C(=O)Nc3cccc(C(F)(F)F)c3)CC2)c1	11	12	-9.3*	-1.6	28
CCc1ccc(NC(=O)CC2C(=O)N(c3cccc(C)c3)C(=O)N2C2CC2)cc1 (configuration not stated)	nt	nt	-0.2	nt	nt
C=CCc1cc(/C=N/NC(=O)CSc2nnc(CCCc3ccc(OC)cc3)o2)cc(OC)c1O	nt	4	-0.4	-0.29	-19
COc1ccc(NC(=O)COC(=O)c2ccc(N3CCCC3=O)cc2)cc1OC	4	-2	-12*	-0.4	-8
Cc1ccc(C(=O)N(c2ccccc2)C2CC(C)N(C(=O)c3ccco3)c3ccccc32)cc1 (configuration not stated)	nt	1	-5.6*	-2.7	-4
COc1ccc(C(CC(=O)Nc2ccc(F)cc2)c2ccccc2)cc1 (configuration not stated)	nt	nt	-6.2*	-2	nt
CC(C)CCNC(=O)[C@H](CSCc1ccccc1)N1Cc2ccccc2C1=O	nt	nt	-3.8*	nt	nt
Cc1ccccc1NC(=O)C(=O)NCc1ccccn1	nt	2	-4.5*	0.24	-49
SMILES	Ec RNAP inh	Mac1 fbg enh	Cav3 T inh	PTK2B oligo ant	CD11b adhes inh
Cc1ccc(CSCCNC(=O)CSCc2ccc([N+](=O)[O-])cc2)cc1	nt	5	-4.3*	0.81	9
O=C(Nc1ccc2c(c1)OCO2)C1CCN(Cc2cnn(-c3ccccc3)c2-n2cccc2)CC1	10	-5	-5.2*	-0.54	4
C=CCSc1nc(N)c(C#N)c(-c2ccc(C)cc2)c1C#N	7	6	0.47	-3.5*	-20
CCn1c(COc2ccccc2)nnc1SCC(=O)CC(=O)Nc1ccccc1OC	8	-2	-0.18	-1.1	-3
Cc1ccc(C)c(NC(=O)c2ccc(S(=O)(=O)C(F)F)cc2)c1	nt	0	nt	nt	6
Fc1ccc(Cn2ccc(-c3cnc(-c4ccccc4)s3)n2)cc1	nt	-4	-0.59	-1.3	56*
COc1ccc(S(=O)(=O)Nc2ccccc2C(F)(F)F)cc1	0	2	-1.2	-0.53	16
CC12CC(NC(=O)N1c1cccc(C(=O)N3CCN(c4ccccc4)CC3)c1)c1ccccc1O2 (configuration not stated)	3	4	-5.4*	-0.1	16
COc1ccc(C(=O)Nc2cc(C(F)(F)F)ccc2Cl)cc1OC	nt	nt	-0.022	0.16	nt
C/C=C1\COC(C(=O)NCc2ccccc2)(C(F)(F)F)C=C1C=C1CCCCC1 (configuration not stated)	nt	nt	-4.3*	nt	nt
O=C(OCc1ccc(Cl)cc1Cl)c1ccncc1	nt	-6	-1	-0.02	6
CC(=O)N1CCN(c2nc(CC(C)C)c3c(c2C#N)CCC3)CC1	0	-6	-1.4	-0.1	12
CC(Nc1ccc(Cl)cc1)c1cc(Cl)ccc1O (configuration not stated)	nt	nt	-3	-0.73	nt
Cc1ccc(C2CC(c3ccccc3)=NN2C(=S)Nc2ccccc2)o1 (configuration not stated)	nt	4	-7.5*	-0.66	4
Cc1ccc(F)c(C2C3C=CCC(c4cccc(-c5ccc(N(C)C)cc5)c4)C3C(=O)N2Cc2ccccc2)c1 (configuration not stated)	nt	nt	0.84	nt	nt
COc1ccc(-n2c(SCC(=O)Nc3ccccc3)nnc2-c2ccoc2C)cc1	nt	nt	-1.1	-1.2	nt
Cc1nc2cc(NS(=O)(=O)c3c(C)c(C)cc(C)c3C)ccc2s1	nt	nt	-1.9	-3.8*	nt
C=CCn1c(SCC(=O)N2CCc3ccccc3C2)nc2ccccc2c1=O	nt	nt	-2.3	0.2	nt
CCOC(=S)N/C(=N\S(=O)(=O)c1ccc(C)cc1)c1ccccc1	nt	0	1.4	-0.02	-29
CC(NC(=O)CN1C(=O)NC(Cc2ccccc2)(Cc2ccccc2)C1=O)C12CC3CC(CC(C3)C1)C2 (configuration not stated)	nt	3	-5.2*	-1.2	4
COc1ccc(NC(C)C(=O)N/N=C/c2ccccc2OCc2ccc(Br)cc2)cc1 (configuration not stated)	nt	nt	-5.9*	-1.3	nt
Cc1ccc(S(=O)(=O)N(CC(=O)N2CCN(c3ccc(F)cc3)CC2)C2CCCCC2)cc1	nt	nt	-5.8*	-0.61	nt
O=C(CN1CCN(c2ccccc2)CC1)NC(=O)NCc1ccco1	nt	nt	nt	1.1	nt
CC(C)(C)c1ccc(-c2csc(NNC3=NCCCCC3)n2)cc1	nt	-5	-2.4	-0.32	89*
COc1ccc(CCNc2oc(COc3ccccc3Cl)nc2C#N)cc1OC	5	nt	-5.8*	nt	nt

High-throughput results (PubChem BioAssay)
